From PubChem BioAssay
Rows were chosen to be rich in hits. Some 4.7% of all compounds tested hit in one or more screens of this group.
D3 ag: qHTS of D3 Dopamine Receptor Agonist: qHTS | D(3) dopamine receptor (Homo sapiens), P35462 | D3R DiscoveRx beta-arrestin cells, luminescence, 90 min | max activation, % | 410,000 compounds, 0.58% hits; in the data active means max activation above about 30%
Target sequence (P35462 whole entry, looked up): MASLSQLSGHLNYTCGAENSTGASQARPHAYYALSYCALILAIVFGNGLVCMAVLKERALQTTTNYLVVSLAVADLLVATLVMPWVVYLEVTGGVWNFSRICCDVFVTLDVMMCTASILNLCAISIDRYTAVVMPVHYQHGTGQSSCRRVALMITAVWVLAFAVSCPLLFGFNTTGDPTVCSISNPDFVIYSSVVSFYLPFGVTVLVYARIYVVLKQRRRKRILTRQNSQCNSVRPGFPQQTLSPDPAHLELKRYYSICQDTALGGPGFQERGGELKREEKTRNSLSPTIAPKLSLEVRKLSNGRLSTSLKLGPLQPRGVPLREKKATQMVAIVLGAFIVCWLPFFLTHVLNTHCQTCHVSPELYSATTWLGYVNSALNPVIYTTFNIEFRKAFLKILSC
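Agonist-mode cell screen: cells plated at 1500/well and incubated overnight at 37 °C, then exposed to library compounds for 90 min at 37 °C. Detection reagent was added for 30–60 min at room temperature, and luminescence was read.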
DRD3 antagonist: qHTS of D3 Dopamine Receptor Antagonist: qHTS | 360,000 compounds, 2.5% hits | max response, negative = inhibition, % | D(3) dopamine receptor (Homo sapiens), P35462 | D3R cells, DiscoveRx beta-arrestin luminescence, antagonist mode; hits give low values | AID 652054, 2013; in the data active means max response below about -50%; inconclusive means no clear call, values can overlap the other calls
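Cells expressing the human receptor were seeded at 1500 cells/well, incubated overnight at 37 degrees C in 5% CO2, then exposed to library compounds with dopamine controls for 90 minutes at 37 degrees C before luminescent detection.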
S2 tox: Viability Counterscreen for Primary qHTS for Inhibitors of ATXN expression; S2 cells (HEK-293 line with an ATXN2-luciferase reporter) viability, CellTiter-Fluor protease fluorescence, 24 h; Potency, µM (titrated, usually from 56.7 µM), hits mostly cytotoxic; 400,000 compounds, 0.49% hits; AID 651635, 2014; further: nearly all actives have a fitted effect of over 40% in size
HepG2 tox: qHTS for Inhibitors of TGF-b: Cytotox Counterscreen; HepG2 CAGA-GFP viability, ATP luminescence, 18 h; Potency, µM (titrated, usually from 46.1 µM), usual class: cytotoxic; 410,000 compounds, 0.76% hits
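HepG2 CAGA-GFP cells (1000/well, DMEM with 1% FBS) received compound, then TGF-beta at 500 pg/mL final, and were incubated 18 hours at 37 degrees C. Viability was read by CellTiter-Glo luminescence. Media-only wells were set as complete cell-killing and DMSO as no toxicity.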
ATXN2 expr inh: Primary qHTS for Inhibitors of ATXN expression; HEK-293 ATXN2-luciferase reporter, luminescence, 24 h; Potency, µM (highest dose often 57 µM), most hits filed as inhibitors; 360,000 compounds, 0.72% hits; AID 1745845, 2022; further: nearly all actives have a fitted effect of over 55% in size
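ATXN2-luciferase reporter cells (luciferase flanked by upstream and downstream ATXN2 gene portions) were treated 24 h at 37 °C with compounds at up to 57 uM. SteadyGlo luminescence gave expression; GF-AFC fluorescence gave viability.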
TGFb inhibitor: qHTS for Inhibitors of TGF-b; HepG2 CAGA-GFP TGF-b/SMAD3 reporter, GFP fluorescence, 18 h; TGF-beta stimulated, 500 pg/mL final; Potency, µM (doses to about 46.1 µM), usual class: inhibitors; 410,000 compounds, 1.2% hits; AID 588855, 2011; further: nearly all actives have a fitted effect of over 65% in size
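Per well, imaged GFP fluorescence of HEPG2 CAGA-GFP cells gives the signal; cells get compound, then TGF-beta (500 pg/mL final), 18 h at 37 degrees C; %Activity versus -TGF-beta and +DMSO controls.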
Each line names hits and unclear results; the compound was inactive in the other large screens. Unless noted, the call rests on the fitted dose curve; in most records, active means well fitted curve in the direction sought with a large enough effect; inconclusive means small, poorly fitted or top-dose-only effect, or another doubt; inactive means no such curve, though single readings can be large; an effect the other way counts as inactive or inconclusive.

O=C1CN(C(=O)c2ccc(S(=O)(=O)N3CCCCC3)cc2)C(c2ccc(F)cc2)c2cc(Cl)ccc2N1 (stereo unspecified)	S2 tox inconclusive (no result: DRD3 antagonist)
CC(C)c1cnn2c(NCc3ccccc3)cc(N[C@@H](CO)[C@H](O)CO)nc12	ATXN2 expr inh 0.27µM (no result: D3 ag, DRD3 antagonist, S2 tox, HepG2 tox, TGFb inhibitor)
CCOCCn1ccc2c(OCC(=O)NCc3ccc(F)cc3)cccc2c1=O	none (no result: DRD3 antagonist)
CCN(CC(=O)NCc1ccc(F)cc1)CC(O)COCc1cccc(OC)c1 (stereo unspecified)	TGFb inhibitor 13µM
COc1ccc(NC(=O)CSc2nc(N)c(C#N)cc2C#N)cc1	none
CCCCN(CC(O)COc1cccc(C)c1)CC(O)COc1cccc(C)c1 (stereo unspecified)	S2 tox inconclusive, TGFb inhibitor 16µM
CN(Cc1ccc(Cl)c(Cl)c1)C(=O)c1ccccc1SCC(=O)N1CCCC1	TGFb inhibitor inconclusive
N=c1c2c(ncn1CCCO)Oc1c(ccc3ccccc13)C2c1ccccc1 (stereo unspecified)	S2 tox 14.1µM, TGFb inhibitor inconclusive (no result: ATXN2 expr inh)
COc1cc(CSc2ncc(CO)n2Cc2ccc(C)cc2)cc(OC)c1	none (no result: DRD3 antagonist)
C/C(=C\c1ccccc1)CN1CCC(C(=O)N2CCCCC2)CC1	DRD3 antagonist -57
O=C(Nc1nc(-c2ccccc2)cs1)C1CCCO1 (stereo unspecified)	DRD3 antagonist -90.8, TGFb inhibitor inconclusive
Cc1nc2ccn(Cc3cccnc3)c(=O)c2cc1C(=O)NCc1ccccc1	S2 tox inconclusive, ATXN2 expr inh inconclusive (no result: DRD3 antagonist)
O=C(CCN1CCC(c2ccccc2)C1)c1cccs1 (stereo unspecified)	DRD3 antagonist -66, S2 tox inconclusive, ATXN2 expr inh inconclusive, TGFb inhibitor inconclusive
CCCOc1ccc(C(=O)N2CCCC2C(=O)O)cc1 (stereo unspecified)	DRD3 antagonist -61
CCCCN(C)C(=O)C1CCN(Cc2cccnc2)CC1	none
CNc1ccc(/C=C2\COc3ccccc3C2=O)cc1[N+](=O)[O-]	none
CCc1ccc(C(=O)c2cn(CC(=O)Nc3cc(C)ccc3C)c3nc(C)ccc3c2=O)cc1	none (no result: DRD3 antagonist)
O=S(=O)(N1CCN(c2nc(-c3cccs3)nc3ccccc23)CC1)C(F)(F)F	none (no result: D3 ag, DRD3 antagonist, S2 tox, ATXN2 expr inh)
O=[N+]([O-])c1ccc(N2CCN(CC3CCCCC3)CC2)cc1	DRD3 antagonist -58, S2 tox inconclusive, TGFb inhibitor inconclusive (no result: ATXN2 expr inh)
COc1ccccc1C1CN(Cc2c(C)nc3sccn23)Cc2ccccc2O1 (stereo unspecified)	none (no result: D3 ag, DRD3 antagonist, HepG2 tox, ATXN2 expr inh, TGFb inhibitor)
Cc1ccc(Cl)cc1N1CCN(C(=O)Cn2cnc3nc4c(cc3c2=O)CCCC4)CC1	S2 tox inconclusive, ATXN2 expr inh inconclusive (no result: DRD3 antagonist)
Cc1ccc(Cl)cc1NC(=S)NCCCSC1CCCCC1	TGFb inhibitor 11µM
O=C(Oc1ccccc1)c1cccc2cccnc12	DRD3 antagonist -53.6, TGFb inhibitor inconclusive
COc1ccc(Cc2nc3c4cnn(-c5ccccc5Br)c4ncn3n2)cc1	none (no result: DRD3 antagonist, S2 tox, ATXN2 expr inh, TGFb inhibitor)
CC(=O)Nc1nc(C)nc(-c2ccccc2OC(C)=O)n1	D3 ag 31
CCOc1cccc2sc(N(Cc3cccnc3)C(=O)c3ccco3)nc12	TGFb inhibitor inconclusive (no result: DRD3 antagonist, S2 tox, ATXN2 expr inh)
CCCOC(=O)c1ccc(Oc2cn[nH]c2-c2ccc(OCC)cc2O)cc1	S2 tox inconclusive, ATXN2 expr inh inconclusive, TGFb inhibitor inconclusive
Cc1ccc(OCC(O)CN2CCc3ccccc3C2)c(C)c1 (stereo unspecified)	DRD3 antagonist -104 (no result: ATXN2 expr inh)
O=C1CC(=C2c3ccccc3-c3ccccc32)C(=O)N1CCCCN1CCN(c2ccccc2)CC1	DRD3 antagonist -55
CCOc1ccc(NC(=O)Cn2c(=O)oc3cc(S(=O)(=O)NC4CCCC4)ccc32)cc1	none (no result: DRD3 antagonist)
CCCCN(C)CCn1c(=S)[nH]c2ccc(N3CCOCC3)cc2c1=O	DRD3 antagonist -66
c1ccc(OCCN2CCNCC2)cc1	none
